Laboratory results as given in PubChem BioAssay (Tox21).
Values joined by “and” are separate entries in the source; they are usually repeats but may differ in a detail not shown here. Equal entries are not always repeated. Inconclusive results are not listed. Entries that show only a call come without a potency. Some compounds were tested as several samples or in several runs, with calls that do not always agree. Active and inactive are the calls of the source. Unless noted, calls come from the whole dose curve.

Tests used:
[1] = qHTS assay to identify small molecule agonists of the sonic hedgehog signaling (Shh) pathway (AID 1259368);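 note: NIH/3T3-derived 3T3Gli1-Luc cells carrying a stable Gli1-driven firefly luciferase reporter; series mostly up to about 92 µM; nearly all actives have a fitted effect of over 15% in size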
In short: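 Read-out: firefly luciferase luminescence from a Gli1 response element reporter stably integrated in NIH/3T3-derived 3T3Gli1-Luc cells, measured 30 min at room temperature after reagent addition. Compound exposure lasted 24 hr at 37 C, 5% CO2.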

[2] = qHTS assay to identify small molecule antagonists of the sonic hedgehog signaling (Shh) pathway (AID 1259369); note: nearly all actives have a fitted effect of over 45% in size; note: potency is the fitted concentration of half-maximal effect
In short: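 Luminescence readout: firefly Luc under Gli1 response element in 3T3Gli1-Luc cells (NIH/3T3 clone). Antagonist mode, stimulation by conditioned medium; compound exposure 24hr at 37 C, 5% CO2.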

[3] = molecular target: Estrogen receptor beta (Homo sapiens) (UniProt Q92731); assay: qHTS assay to identify small molecule agonists of the estrogen receptor beta (ER-beta) signaling pathway (AID 1259377; active = well fitted activation curve with a large enough effect in the signal ratio in the repeat runs, not every such curve was filed as active; the % refers to the signal ratio)
Sequence of Estrogen receptor beta (Homo sapiens) (Q92731 whole entry, looked up): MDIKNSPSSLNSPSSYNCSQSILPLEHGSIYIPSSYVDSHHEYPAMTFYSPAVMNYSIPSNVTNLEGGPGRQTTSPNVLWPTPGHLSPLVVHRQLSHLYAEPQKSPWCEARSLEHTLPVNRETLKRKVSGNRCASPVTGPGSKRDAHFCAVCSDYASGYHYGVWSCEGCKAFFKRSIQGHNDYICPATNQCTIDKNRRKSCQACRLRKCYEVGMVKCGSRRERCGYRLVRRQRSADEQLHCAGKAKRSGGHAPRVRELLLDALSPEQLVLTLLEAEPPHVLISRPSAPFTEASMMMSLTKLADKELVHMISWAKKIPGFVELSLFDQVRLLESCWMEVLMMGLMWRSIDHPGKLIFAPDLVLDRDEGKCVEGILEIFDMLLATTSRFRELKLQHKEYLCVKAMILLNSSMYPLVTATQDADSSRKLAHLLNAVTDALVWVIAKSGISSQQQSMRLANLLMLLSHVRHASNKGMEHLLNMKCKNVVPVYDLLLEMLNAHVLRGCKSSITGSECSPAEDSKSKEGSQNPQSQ
In short: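 Screening used GripTite ER-beta-UAS-bla cells held in 2% charcoal-stripped FBS medium. After overnight (16 hr) compound incubation at 37C, beta-lactamase activity was detected with a FRET substrate by fluorescence.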

[4] = molecular target: Estrogen receptor beta (Homo sapiens) (UniProt Q92731); assay: qHTS assay to identify small molecule antagonists of the estrogen receptor beta (ER-beta) signaling pathway (AID 1259378; active = well fitted inhibition curve with a large enough effect in the signal ratio in the repeat runs, not every such curve was filed as active; the % refers to the signal ratio)
In short: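 ER-beta-UAS-bla HEK293T cells in 2% charcoal-stripped FBS medium treated with compound plus 1nM final 17-beta-estradiol for 16 hr at 37C. Beta-lactamase reporter read by FRET substrate fluorescence after 2 hours at room temperature.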

[5] = qHTS assay to identify small molecule agonists of the androgen receptor (AR) signaling pathway in the presence of an antagonist - cell viability counter screen (AID 1259379; active = well fitted curve in the direction sought with a large enough effect in the repeat runs; an effect the other way counts as inactive or inconclusive; note: nearly all actives have a fitted effect of over 25% in size; note: potency is the fitted concentration of half-maximal effect)
In short: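 Viability counter screen: CellTiter-Fluor fluorescence, measured in the same wells as the luciferase read-out. MDA-kb2 cells, 3,000/well, with nilutamide at 3.0uM final and compounds at 15 concentrations, 16 hr at 37C, 0% CO2.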

[6] = qHTS assay to identify small molecule agonists of the estrogen receptor beta (ER-beta) signaling pathway - cell viability counter screen (AID 1259380; active = well fitted curve in the direction sought with a large enough effect in the repeat runs; an effect the other way counts as inactive or inconclusive; note: nearly all actives have a fitted effect of over 30% in size; note: potency is the fitted concentration of half-maximal effect)
In short: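 Luminescence read-out (CellTiter-Glo, 30 min, room temp) taken in the same wells as the beta-lactamase reporter assay; ER-beta-UAS-bla HEK293T cells exposed to DMSO-dissolved compounds for 16 hr at 37C in 2% charcoal-stripped FBS medium.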

[7] = molecular target: Estrogen receptor (Homo sapiens) (UniProt P03372); assay: qHTS assay to identify small molecule agonists of the estrogen receptor alpha (ER-alpha) signaling pathway in the presence of an antagonist (AID 1259383); note: top concentration of the series differs between compounds; nearly all actives have a fitted effect of over 15% in size
Sequence of Estrogen receptor (Homo sapiens) (P03372 whole entry, looked up): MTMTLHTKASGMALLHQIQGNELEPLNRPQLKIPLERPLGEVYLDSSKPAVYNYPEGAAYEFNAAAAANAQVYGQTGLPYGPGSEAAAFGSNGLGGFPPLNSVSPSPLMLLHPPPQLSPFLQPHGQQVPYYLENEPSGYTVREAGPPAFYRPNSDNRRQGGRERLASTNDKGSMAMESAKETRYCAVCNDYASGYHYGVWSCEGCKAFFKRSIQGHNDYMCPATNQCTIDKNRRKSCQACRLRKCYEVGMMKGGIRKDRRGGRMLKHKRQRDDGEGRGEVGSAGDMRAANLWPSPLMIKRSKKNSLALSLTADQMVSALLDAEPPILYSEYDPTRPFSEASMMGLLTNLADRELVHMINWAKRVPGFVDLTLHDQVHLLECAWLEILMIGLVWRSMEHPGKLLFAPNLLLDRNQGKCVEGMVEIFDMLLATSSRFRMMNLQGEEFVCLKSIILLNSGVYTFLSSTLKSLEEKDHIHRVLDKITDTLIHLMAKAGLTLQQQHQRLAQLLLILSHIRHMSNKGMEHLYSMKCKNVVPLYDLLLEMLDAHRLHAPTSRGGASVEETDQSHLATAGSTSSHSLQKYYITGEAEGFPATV
In short: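 Luciferase luminescence (ONE-Glo, 30min at room temperature) measured in VM7Luc4E2 cells after 22hr compound exposure at 15 concentrations, with 10.0nM ICI-182,780 final present; cells express endogenous ER-alpha and carry four EREs upstream of luciferase.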

[8] = qHTS assay to identify small molecule agonists or antagonists of the thyroid stimulating hormone receptor (TSHR) signaling pathway - wild type cell line counter screen (AID 1259384)
In short: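 Wild-type Hek293 cells, 800/well, 18 h at 37C, then compound with Ro20-1724 for 30 min RT. cAMP by HTRF (cAMP-d2/anti-cAMP cryptate), 1 h RT, fluorescence read. 15 concentrations, triplicates.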

[9] = molecular target: Thyrotropin receptor (Homo sapiens) (UniProt P16473); assay: qHTS assay to identify small molecule antagonists of the thyroid stimulating hormone receptor (TSHR) signaling pathway (AID 1259385); note: nearly all actives have a fitted effect of over 20% in size
Sequence of Thyrotropin receptor (Homo sapiens) (P16473 whole entry, looked up): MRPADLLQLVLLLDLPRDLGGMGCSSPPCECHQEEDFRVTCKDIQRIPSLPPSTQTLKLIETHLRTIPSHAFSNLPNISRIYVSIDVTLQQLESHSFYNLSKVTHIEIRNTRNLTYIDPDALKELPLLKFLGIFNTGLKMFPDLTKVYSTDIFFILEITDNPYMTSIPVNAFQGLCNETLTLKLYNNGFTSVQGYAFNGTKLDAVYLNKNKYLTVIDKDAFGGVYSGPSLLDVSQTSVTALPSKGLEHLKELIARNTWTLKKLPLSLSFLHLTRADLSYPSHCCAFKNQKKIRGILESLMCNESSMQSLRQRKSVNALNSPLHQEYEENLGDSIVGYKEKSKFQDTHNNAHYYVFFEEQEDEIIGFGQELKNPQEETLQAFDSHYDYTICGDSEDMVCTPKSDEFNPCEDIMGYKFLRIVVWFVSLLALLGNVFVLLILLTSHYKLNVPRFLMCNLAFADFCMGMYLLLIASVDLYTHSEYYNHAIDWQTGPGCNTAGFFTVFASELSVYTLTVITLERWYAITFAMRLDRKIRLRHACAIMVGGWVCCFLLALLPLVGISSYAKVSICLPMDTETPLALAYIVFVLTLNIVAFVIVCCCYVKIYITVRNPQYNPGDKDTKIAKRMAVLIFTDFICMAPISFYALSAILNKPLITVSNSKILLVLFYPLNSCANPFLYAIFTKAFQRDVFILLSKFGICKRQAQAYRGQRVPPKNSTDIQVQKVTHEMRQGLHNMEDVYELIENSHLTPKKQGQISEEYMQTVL
In short: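 TSHR-HEK293 cells (800/well) plated 18 h, then compounds with Ro20-1724 and TSH at 1.5 ng/mL final, 30 min at room temperature. cAMP quantified by HTRF (cAMP-d2/anti-cAMP-cryptate, 1 h); 15 concentrations in triplicate.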

[10] = qHTS assay to identify small molecule agonists of the estrogen receptor alpha (ER-alpha) signaling pathway in the presence of an antagonist - cell viability counter screen (AID 1259386; active = well fitted curve in the direction sought with a large enough effect in the repeat runs; an effect the other way counts as inactive or inconclusive;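 note: cells exposed to compounds for 22 h at 37 °C before the viability read; nearly all actives have a fitted effect of over 30% in size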; note: potency is the fitted concentration of half-maximal effect)
In short: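 Read-out: CellTiter-Fluor fluorescence after 1hr reagent incubation, measured in the same wells as the luciferase readout. VM7Luc4E2 cells were exposed to 15 compound concentrations with 10.0nM ICI-182,780 for 22hr at 37C.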

[11] = molecular target: Progesterone receptor (Homo sapiens) (UniProt P06401); assay: qHTS assay to identify small molecule agonists of the progesterone receptor (PR) signaling pathway (AID 1346784); note: nearly all actives have a fitted effect of over 30% in size
Sequence of Progesterone receptor (Homo sapiens) (P06401 whole entry, looked up): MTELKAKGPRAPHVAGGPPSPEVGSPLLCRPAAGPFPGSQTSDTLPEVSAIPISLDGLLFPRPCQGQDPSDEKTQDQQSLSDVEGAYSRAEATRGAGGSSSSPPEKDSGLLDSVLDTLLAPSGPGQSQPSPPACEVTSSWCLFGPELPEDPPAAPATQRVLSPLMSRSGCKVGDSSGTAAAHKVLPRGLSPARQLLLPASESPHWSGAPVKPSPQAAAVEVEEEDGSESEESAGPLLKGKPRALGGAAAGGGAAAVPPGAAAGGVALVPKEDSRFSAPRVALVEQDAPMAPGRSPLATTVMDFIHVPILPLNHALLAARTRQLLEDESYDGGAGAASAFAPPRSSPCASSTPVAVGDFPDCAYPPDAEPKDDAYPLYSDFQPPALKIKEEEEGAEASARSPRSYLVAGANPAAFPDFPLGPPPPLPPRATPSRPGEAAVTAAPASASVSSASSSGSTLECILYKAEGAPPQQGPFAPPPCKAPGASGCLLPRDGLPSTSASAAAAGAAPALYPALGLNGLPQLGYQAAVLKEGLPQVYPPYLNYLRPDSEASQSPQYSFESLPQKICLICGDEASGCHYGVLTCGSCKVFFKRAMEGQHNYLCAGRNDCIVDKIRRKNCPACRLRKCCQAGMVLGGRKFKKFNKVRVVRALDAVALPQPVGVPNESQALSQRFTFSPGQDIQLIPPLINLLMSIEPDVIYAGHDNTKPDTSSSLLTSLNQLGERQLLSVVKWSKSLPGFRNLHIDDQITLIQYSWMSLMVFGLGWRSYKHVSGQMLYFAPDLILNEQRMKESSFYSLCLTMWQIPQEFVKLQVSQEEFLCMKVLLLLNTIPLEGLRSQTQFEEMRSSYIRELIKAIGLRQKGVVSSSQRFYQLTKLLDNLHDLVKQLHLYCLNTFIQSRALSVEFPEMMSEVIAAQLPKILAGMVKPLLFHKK
In short: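 Seed PR-UAS-bla HEK 293T cells (2% charcoal-stripped FBS), incubate 6 hr at 37C; add compounds in DMSO, 16 hr at 37C; add LiveBLAzer B/G substrate, 2 hr RT; read fluorescence intensity.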

[12] = molecular target: Progesterone receptor (Homo sapiens) (UniProt P06401); assay: qHTS assay to identify small molecule antagonists of the progesterone receptor (PR) signaling pathway (AID 1346795; active = well fitted inhibition curve with a large enough effect in the signal ratio in the repeat runs, not every such curve was filed as active; the % refers to the signal ratio)
In short: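 Screening used a GripTite HEK293T line with PR-responsive UAS-beta-lactamase. Cells were challenged with compound in the presence of 1 nM R5020 final for 16 hr at 37C; B/G FRET substrate, 2 hr room temperature, fluorescence.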

[13] = qHTS assay to identify small molecule antagonists of the progesterone receptor (PR) signaling pathway - cell viability counter screen (AID 1346798; active = well fitted curve in the direction sought with a large enough effect in the repeat runs; an effect the other way counts as inactive or inconclusive; note: series mostly up to about 92 µM; nearly all actives have a fitted effect of over 50% in size)
In short: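 Measures cytotoxicity in parallel with the PR antagonist reporter read: HEK293T PR-UAS-bla cells get compound and R5020 for 16 hr, and remaining viable cells are quantified by CellTiter-Glo luminescence.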

[14] = qHTS assay to identify small molecule agonists of the progesterone receptor (PR) signaling pathway - cell viability counter screen (AID 1346799); note: nearly all actives have a fitted effect of over 45% in size; note: potency is the fitted concentration of half-maximal effect
In short: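 Using the same plates as the PR reporter screen, HEK293T PR-UAS-bla cells received compounds for 16 hr at 37C and were then lysed with CellTiter-Glo; luminescence was read 30 min later at room temperature.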

[15] = qHTS assay to identify small molecule antagonists of the TGF-beta/Smad signaling pathway - cell viability counter screen (AID 1346824; active = well fitted curve in the direction sought with a large enough effect in the repeat runs; an effect the other way counts as inactive or inconclusive; note: nearly all actives have a fitted effect of over 50% in size)
In short: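 SBE-bla HEK 293T cells, incubated overnight, then compound plus 0.25 ng/mL TGF-beta1 (stock added) for 5 hr at 37 C. Viability was read in the same wells by CellTiter-Glo luminescence after 30 min at room temperature.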

[16] = qHTS assay to identify small molecule agonists of the TGF-beta/Smad signaling pathway - cell viability counter screen (AID 1346829; active = well fitted curve in the direction sought with a large enough effect in the repeat runs; an effect the other way counts as inactive or inconclusive; note: nearly all actives have a fitted effect of over 45% in size; note: potency is the fitted concentration of half-maximal effect)
In short: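 HEK 293T SBE-bla line, 5 hr compound exposure at 37 C, multiplexed CellTiter-Glo viability read by luminescence.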

[17] = qHTS assay to identify small molecule agonists of the TGF-beta/Smad signaling pathway (AID 1346859; active = well fitted activation curve with a large enough effect in the signal ratio in the repeat runs, not every such curve was filed as active; the % refers to the signal ratio; note: series mostly up to about 77 µM)
In short: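 Beta-lactamase reporter activity downstream of Smad binding elements was measured in stably transfected HEK 293T cells; compounds were incubated for 5 hr, substrate for 2 hr at room temperature.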

[18] = molecular target: Thyrotropin-releasing hormone receptor (Homo sapiens) (UniProt P34981); assay: qHTS assay to identify small molecule antagonists of the thyrotropin-releasing hormone receptor (TRHR) signaling pathway (AID 1346877; active = well fitted inhibition curve with a large enough effect in the repeat runs, not every such curve was filed as active; note: series mostly up to about 51 µM)
Sequence of Thyrotropin-releasing hormone receptor (Homo sapiens) (P34981 whole entry, looked up): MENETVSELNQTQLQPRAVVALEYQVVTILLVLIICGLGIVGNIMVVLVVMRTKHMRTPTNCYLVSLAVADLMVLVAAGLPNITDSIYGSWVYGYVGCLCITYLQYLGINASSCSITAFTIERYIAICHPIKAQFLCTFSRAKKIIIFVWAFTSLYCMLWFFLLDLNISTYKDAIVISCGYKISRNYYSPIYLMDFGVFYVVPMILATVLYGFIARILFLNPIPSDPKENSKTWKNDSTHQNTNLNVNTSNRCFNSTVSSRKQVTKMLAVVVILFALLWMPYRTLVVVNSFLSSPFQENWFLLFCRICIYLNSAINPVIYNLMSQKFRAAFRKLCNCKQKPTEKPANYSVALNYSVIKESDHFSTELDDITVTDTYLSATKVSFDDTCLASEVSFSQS
In short: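 HEK293/TRHR cells, 18 h, 37 °C; Ca2+ dye 2 h; cpd 5 min RT; TRH 1 nM final; fluorescence read 3 min, 1 s intervals; 15 concs, triplicate.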

[19] = molecular target: Androgen receptor (Homo sapiens) (UniProt P10275); assay: qHTS assay to identify small molecule agonists of the androgen receptor (AR) signaling pathway in the presence of an antagonist (AID 1259381); note: nearly all actives have a fitted effect of over 15% in size
Sequence of Androgen receptor (Homo sapiens) (P10275 whole entry, looked up): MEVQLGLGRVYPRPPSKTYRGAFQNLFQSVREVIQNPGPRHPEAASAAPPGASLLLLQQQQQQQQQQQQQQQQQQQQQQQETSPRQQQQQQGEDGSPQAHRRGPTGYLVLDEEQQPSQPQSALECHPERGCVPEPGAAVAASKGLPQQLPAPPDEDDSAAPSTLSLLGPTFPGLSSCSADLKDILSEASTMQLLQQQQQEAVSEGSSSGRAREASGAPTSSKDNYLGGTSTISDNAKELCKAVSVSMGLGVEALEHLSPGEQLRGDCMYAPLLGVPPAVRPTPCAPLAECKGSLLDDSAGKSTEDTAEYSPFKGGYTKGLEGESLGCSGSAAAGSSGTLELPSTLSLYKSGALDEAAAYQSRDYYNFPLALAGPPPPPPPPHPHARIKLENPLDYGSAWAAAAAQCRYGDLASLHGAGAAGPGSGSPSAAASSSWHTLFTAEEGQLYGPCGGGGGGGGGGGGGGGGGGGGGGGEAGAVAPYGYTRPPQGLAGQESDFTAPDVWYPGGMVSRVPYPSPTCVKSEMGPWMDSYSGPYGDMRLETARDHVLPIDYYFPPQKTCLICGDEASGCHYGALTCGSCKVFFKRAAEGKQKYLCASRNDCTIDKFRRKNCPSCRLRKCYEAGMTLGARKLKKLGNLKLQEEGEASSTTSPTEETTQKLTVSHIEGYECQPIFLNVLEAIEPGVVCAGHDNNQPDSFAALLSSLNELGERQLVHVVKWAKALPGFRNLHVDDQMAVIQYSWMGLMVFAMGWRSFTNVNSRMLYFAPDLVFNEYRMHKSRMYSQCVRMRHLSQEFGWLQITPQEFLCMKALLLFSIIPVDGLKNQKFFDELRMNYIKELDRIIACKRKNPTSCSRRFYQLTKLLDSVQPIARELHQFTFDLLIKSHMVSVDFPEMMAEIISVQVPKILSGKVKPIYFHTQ
In short: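 Luciferase read-out (ONE-Glo, 30min room temperature) in MDA-kb2 MMTV-reporter cells; agonist mode run in presence of AR antagonist nilutamide, 3.0uM final. Compounds tested as 15-point series, 16hr exposure at 37C, 0% CO2.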

[20] = qHTS assay to identify small molecule antagonists of the estrogen receptor beta (ER-beta) signaling pathway - cell viability counter screen (AID 1259382; active = well fitted curve in the direction sought with a large enough effect in the repeat runs; an effect the other way counts as inactive or inconclusive; note: series mostly up to about 92 µM; nearly all actives have a fitted effect of over 55% in size)
In short: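 Luminescent ATP read-out (CellTiter-Glo, 30 min, RT) taken in the same wells as the bla reporter assay. HEK293T ER-beta-UAS-bla cells in 2% charcoal-stripped FBS were exposed to compounds with 1nM E2 for 16 hr at 37C.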

SMILES	outcome [1]	Potency [2]	outcome [3]	Potency [4]	Potency [5]	Potency [6]	Potency [7]	outcome [8]	outcome [9]	Potency [10]	Potency [11]	outcome [12]	Potency [13]	Potency [14]	outcome [15]	Potency [16]	outcome [17]	outcome [18]	Potency [19]	Potency [20]
CCCCC1C(=O)N(c2ccccc2)N(c2ccccc2)C1=O	inactive	inactive	inactive	inactive	inactive	inactive	inactive	inactive	inactive	inactive	inactive	inactive	inactive	inactive	inactive	inactive	inactive	inactive	–	–
c1ccc2[nH]ccc2c1	inactive	6.01 µM (active) and inactive	inactive	inactive	7.57 µM (active) and inactive	26.9 µM (active) and inactive	–	inactive	inactive	60.1 µM (active) and inactive	–	–	–	26.9 µM (active) and inactive	inactive	42.9 µM (active) and inactive	inactive	inactive	inactive	–
Nc1ccc(O)c(C(=O)O)c1	inactive	inactive	inactive	inactive	inactive	inactive	inactive	inactive	inactive	48.1 µM (active) and 54.5 µM (active)	inactive	inactive	inactive	inactive	inactive	inactive	inactive	inactive	–	inactive
COc1ccc2[nH]cc(CCNC(C)=O)c2c1	inactive	inactive	inactive	inactive	inactive	inactive	inactive	inactive	inactive	inactive	inactive	inactive	inactive	inactive	inactive	inactive	inactive	inactive	–	–
CNC[C@H](O)c1cccc(O)c1	inactive	inactive	inactive	inactive	inactive	inactive	–	inactive	inactive	inactive	inactive	inactive	inactive	inactive	inactive	inactive	inactive	–	–	inactive
O=c1cc[nH]c(=S)[nH]1	inactive	inactive	inactive	inactive	inactive	inactive	inactive	inactive	inactive	inactive	inactive	inactive	inactive	inactive	inactive	inactive	inactive	inactive	–	–
NC(N)=O	inactive	7.28 µM (active) and inactive and 68.6 µM (active)	inactive	inactive	inactive	inactive	inactive	inactive	inactive	inactive	inactive	inactive	inactive	inactive	inactive	inactive	inactive	–	–	–
CCCNC(=O)NS(=O)(=O)c1ccc(Cl)cc1	inactive	inactive	inactive	inactive	inactive	inactive	inactive	inactive	inactive	inactive	inactive	inactive	inactive	inactive	inactive	inactive	inactive	–	–	inactive
C1N2CN3CN1CN(C2)C3	inactive	inactive	inactive	inactive	inactive	inactive	–	inactive	inactive	inactive	inactive	inactive	inactive	inactive	inactive	inactive	inactive	inactive	inactive	–
CCCN(CCC)S(=O)(=O)c1ccc(C(=O)O)cc1	inactive	inactive	inactive	inactive	inactive	inactive	–	inactive	inactive	inactive	inactive	inactive	inactive	inactive	inactive	inactive	inactive	inactive	inactive	–
NC(N)=NC(=O)c1nc(Cl)c(N)nc1N	inactive	inactive	inactive	inactive	inactive	inactive	inactive	inactive	inactive	inactive	inactive	inactive	inactive	inactive	inactive	inactive	inactive	inactive	–	inactive
Cc1ccc(O)cc1	inactive	inactive	inactive	inactive	inactive	inactive	–	inactive	inactive	inactive	inactive	inactive	inactive	inactive	inactive	inactive	inactive	inactive	inactive	–
Cc1ccccc1C(OCCN(C)C)c1ccccc1 (stereo not drawn)	inactive	27.3 µM (active)	inactive	inactive	inactive	61.1 µM (active)	inactive	inactive	inactive	inactive	inactive	inactive	–	inactive	inactive	inactive	inactive	inactive	–	inactive
C/C=C/c1ccc(OC)cc1	inactive	inactive	inactive	inactive	inactive	inactive	–	inactive	inactive	inactive	inactive	inactive	inactive	inactive	inactive	inactive	inactive	inactive	–	inactive
CC(C)[C@@H]1CC[C@@H](C)C[C@H]1O	inactive	inactive and 31.6 µM (active)	inactive	inactive	inactive	inactive	–	inactive	inactive	inactive	inactive	inactive	inactive	inactive	inactive	inactive	inactive	inactive	inactive	inactive
